This note sets out measurements from paper PMC11006913.

What all share (assay): PBM; 200 nM protein, PBS
Holding throughout (conditions): dsDNA, one strand shown

The target in test [1] is HOXB4 (Homo sapiens, UniProt P17483 148-234).
In test [2] the target is HOXB4 (Homo sapiens, UniProt P17483 148-234, V174I).
The target in test [3] is ALX4 (Homo sapiens, UniProt Q9H161 200-286).
The target in test [4] is ALX4 (Homo sapiens, UniProt Q9H161 200-286, Q225E).
In test [5] the target is VAX1 (Homo sapiens, UniProt Q5SQQ9 86-172).
Test [6] has as its target VAX1 (Homo sapiens, UniProt Q5SQQ9 86-172, T142I).
Test [7] deals with VAX1 (Homo sapiens, UniProt Q5SQQ9 86-172, K157R).
The target of test [8] is ALX3 (Homo sapiens, UniProt O95076 139-225, N203Q).
Test [9] has as its target ALX3 (Homo sapiens, UniProt O95076 139-225).
For test [10], the target named is PROP1 (Homo sapiens, UniProt O75360 56-141).
Test [11] addresses PROP1 (Homo sapiens, UniProt O75360 56-141, R99H).
The target in test [12] is ALX3 (Homo sapiens, UniProt O95076 139-225, L168Q).
The target of test [13] is ALX3 (Homo sapiens, UniProt O95076 139-225, L168V).
Test [14] addresses PROP1 (Homo sapiens, UniProt O75360 56-141, F88S).
For test [15], the target named is ALX3 (Homo sapiens, UniProt O95076 139-225, N203S).
For test [16], the target named is HOXB6 (Homo sapiens, UniProt P17509 132-218, K202E).
Test [17] addresses ALX1 (Homo sapiens, UniProt Q15699 118-204, L144V).
For test [18], the target named is ALX1 (Homo sapiens, UniProt Q15699 118-204, L144R).
The target in test [19] is ALX1 (Homo sapiens, UniProt Q15699 118-204).
The target in test [20] is HOXB6 (Homo sapiens, UniProt P17509 132-218).
For test [21], the target named is HOXA7 (Homo sapiens, UniProt P31268 116-202).
The target in test [22] is HOXA7 (Homo sapiens, UniProt P31268 116-202, W177C).
For test [23], the target named is PRRX1 (Homo sapiens, UniProt P54821 80-166, F113S).
The target of test [24] is T1, NKX2-6 (Homo sapiens, UniProt A6NCS4 118-204).
T1 sequence: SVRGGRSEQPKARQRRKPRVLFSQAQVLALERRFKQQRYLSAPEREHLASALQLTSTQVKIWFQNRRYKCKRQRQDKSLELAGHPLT

The target in test [25] is T2, NKX2-6 (Homo sapiens, UniProt A6NCS4 118-204, F151L).
T2 sequence: T1 sequence with F34L

The target in test [26] is PRRX1 (Homo sapiens, UniProt P54821 80-166).
For test [27], the target named is HOXC10 (Homo sapiens, UniProt Q9NYD6 254-340).
In test [28] the target is HOXC10 (Homo sapiens, UniProt Q9NYD6 254-340, K271E).

Residue numbers refer to the chain shown, from its start.

ALX4 (Homo sapiens, UniProt Q9H161 200-286), sequence (Q9H161 200-286): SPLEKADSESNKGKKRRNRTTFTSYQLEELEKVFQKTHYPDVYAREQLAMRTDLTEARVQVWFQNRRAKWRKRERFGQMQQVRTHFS
HOXB4 (Homo sapiens, UniProt P17483 148-234), sequence (P17483 148-234): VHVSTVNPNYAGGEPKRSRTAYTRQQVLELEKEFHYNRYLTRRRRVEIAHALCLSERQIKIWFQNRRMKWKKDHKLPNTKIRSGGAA
ALX4 (Homo sapiens, UniProt Q9H161 200-286, Q225E), sequence (Q9H161 200-286 Q225E): as the sequence (Q9H161 200-286) above, with Q26E counted along it
HOXB4 (Homo sapiens, UniProt P17483 148-234, V174I), sequence (P17483 148-234 V174I): as the sequence (P17483 148-234) above, with V27I counted along it
PRRX1 (Homo sapiens, UniProt P54821 80-166), sequence (P54821 80-166): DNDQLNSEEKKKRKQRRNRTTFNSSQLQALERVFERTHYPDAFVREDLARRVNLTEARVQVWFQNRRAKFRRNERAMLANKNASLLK
ALX3 (Homo sapiens, UniProt O95076 139-225, N203S), sequence (O95076 139-225 N203S): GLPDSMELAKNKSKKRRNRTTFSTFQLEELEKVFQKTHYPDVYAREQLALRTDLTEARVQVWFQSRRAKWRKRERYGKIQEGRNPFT
HOXB6 (Homo sapiens, UniProt P17509 132-218), sequence (P17509 132-218): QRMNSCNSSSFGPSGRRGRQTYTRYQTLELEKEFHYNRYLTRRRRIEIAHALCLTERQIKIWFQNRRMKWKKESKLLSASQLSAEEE
PRRX1 (Homo sapiens, UniProt P54821 80-166, F113S), sequence (P54821 80-166 F113S): as the sequence (P54821 80-166) above, with F34S counted along it
PROP1 (Homo sapiens, UniProt O75360 56-141, F88S), sequence (O75360 56-141 F88S): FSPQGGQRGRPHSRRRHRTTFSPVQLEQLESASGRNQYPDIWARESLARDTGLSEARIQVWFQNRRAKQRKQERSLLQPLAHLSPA
ALX1 (Homo sapiens, UniProt Q15699 118-204), sequence (Q15699 118-204): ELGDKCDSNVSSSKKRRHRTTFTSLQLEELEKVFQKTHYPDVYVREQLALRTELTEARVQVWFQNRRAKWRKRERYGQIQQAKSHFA
ALX1 (Homo sapiens, UniProt Q15699 118-204, L144V), sequence (Q15699 118-204 L144V): as the sequence (Q15699 118-204) above, with L27V counted along it
ALX3 (Homo sapiens, UniProt O95076 139-225, L168Q), sequence (O95076 139-225 L168Q): as the sequence (O95076 139-225 N203S) above, with L30Q, S65N counted along it
PROP1 (Homo sapiens, UniProt O75360 56-141, R99H), sequence (O75360 56-141 R99H): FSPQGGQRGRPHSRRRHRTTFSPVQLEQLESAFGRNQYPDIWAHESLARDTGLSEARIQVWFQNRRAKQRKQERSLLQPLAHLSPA
PROP1 (Homo sapiens, UniProt O75360 56-141), sequence (O75360 56-141): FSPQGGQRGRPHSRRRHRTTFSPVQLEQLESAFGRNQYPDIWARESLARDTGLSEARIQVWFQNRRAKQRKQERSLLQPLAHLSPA
ALX3 (Homo sapiens, UniProt O95076 139-225, L168V), sequence (O95076 139-225 L168V): as the sequence (O95076 139-225 N203S) above, with L30V, S65N counted along it
ALX3 (Homo sapiens, UniProt O95076 139-225, N203Q), sequence (O95076 139-225 N203Q): as the sequence (O95076 139-225 N203S) above, with S65Q counted along it
ALX3 (Homo sapiens, UniProt O95076 139-225), sequence (O95076 139-225): as the sequence (O95076 139-225 N203S) above, with S65N counted along it
ALX1 (Homo sapiens, UniProt Q15699 118-204, L144R), sequence (Q15699 118-204 L144R): as the sequence (Q15699 118-204) above, with L27R counted along it
HOXB6 (Homo sapiens, UniProt P17509 132-218, K202E), sequence (P17509 132-218 K202E): as the sequence (P17509 132-218) above, with K71E counted along it
HOXC10 (Homo sapiens, UniProt Q9NYD6 254-340, K271E), sequence (Q9NYD6 254-340 K271E): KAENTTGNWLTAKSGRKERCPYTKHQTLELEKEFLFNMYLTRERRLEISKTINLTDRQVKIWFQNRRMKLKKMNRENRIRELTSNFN
HOXA7 (Homo sapiens, UniProt P31268 116-202), sequence (P31268 116-202): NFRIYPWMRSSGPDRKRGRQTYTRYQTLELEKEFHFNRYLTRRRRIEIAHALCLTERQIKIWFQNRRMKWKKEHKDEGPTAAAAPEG
VAX1 (Homo sapiens, UniProt Q5SQQ9 86-172, K157R), sequence (Q5SQQ9 86-172 K157R): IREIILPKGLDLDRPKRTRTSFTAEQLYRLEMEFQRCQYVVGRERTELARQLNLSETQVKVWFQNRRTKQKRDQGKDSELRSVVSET
VAX1 (Homo sapiens, UniProt Q5SQQ9 86-172, T142I), sequence (Q5SQQ9 86-172 T142I): as the sequence (Q5SQQ9 86-172 K157R) above, with T57I, R72K counted along it
HOXC10 (Homo sapiens, UniProt Q9NYD6 254-340), sequence (Q9NYD6 254-340): as the sequence (Q9NYD6 254-340 K271E) above, with E18K counted along it
HOXA7 (Homo sapiens, UniProt P31268 116-202, W177C), sequence (P31268 116-202 W177C): as the sequence (P31268 116-202) above, with W62C counted along it
VAX1 (Homo sapiens, UniProt Q5SQQ9 86-172), sequence (Q5SQQ9 86-172): as the sequence (Q5SQQ9 86-172 K157R) above, with R72K counted along it

Turning to ATCGTTCC, the binding signal in test [1] is 9.81 upbm affinity estimate (log intensity, higher = more binding, comparable within an allelic series); in test [2], 9.76 upbm affinity estimate (log intensity, higher = more binding, comparable within an allelic series).
In the case of AACGATAT, the binding signal in test [1] is 10.7 upbm affinity estimate (log intensity, higher = more binding, comparable within an allelic series); in test [2], 10.9 upbm affinity estimate (log intensity, higher = more binding, comparable within an allelic series).
For CTGGAGCC, the binding signal in test [1] was 7.25 upbm affinity estimate (log intensity, higher = more binding, comparable within an allelic series); in test [3], 7.69 upbm affinity estimate (log intensity, higher = more binding, comparable within an allelic series); in [4], 8.02 upbm affinity estimate (log intensity, higher = more binding, comparable within an allelic series); in [2] it was 7.29 upbm affinity estimate (log intensity, higher = more binding, comparable within an allelic series); in test [5] it was 6.85 upbm affinity estimate (log intensity, higher = more binding, comparable within an allelic series); in [6], 6.94 upbm affinity estimate (log intensity, higher = more binding, comparable within an allelic series). The binding signal in test [7] is 6.67 upbm affinity estimate (log intensity, higher = more binding, comparable within an allelic series).
As to CCTGTGGA, the binding signal in test [1] is 7.33 upbm affinity estimate (log intensity, higher = more binding, comparable within an allelic series); in test [3] it was 8.17 upbm affinity estimate (log intensity, higher = more binding, comparable within an allelic series); in test [4], 8.04 upbm affinity estimate (log intensity, higher = more binding, comparable within an allelic series); in [2], 7.56 upbm affinity estimate (log intensity, higher = more binding, comparable within an allelic series).
As for ATTAGTTG, the binding signal is 11.2 upbm affinity estimate (log intensity, higher = more binding, comparable within an allelic series) in test [1] and 11.5 upbm affinity estimate (log intensity, higher = more binding, comparable within an allelic series) in [2].
Turning to GCTGCGCC, the binding signal is 7.58 upbm affinity estimate (log intensity, higher = more binding, comparable within an allelic series) in test [1]; 8.05 upbm affinity estimate (log intensity, higher = more binding, comparable within an allelic series) in test [3]; 8.03 upbm affinity estimate (log intensity, higher = more binding, comparable within an allelic series) in [4]; 7.62 upbm affinity estimate (log intensity, higher = more binding, comparable within an allelic series) in [2]; 7.68 upbm affinity estimate (log intensity, higher = more binding, comparable within an allelic series) in test [8]; 7.52 upbm affinity estimate (log intensity, higher = more binding, comparable within an allelic series) in test [9]. Also, the binding signal is 6.8 upbm affinity estimate (log intensity, higher = more binding, comparable within an allelic series) in test [10]; 6.45 upbm affinity estimate (log intensity, higher = more binding, comparable within an allelic series) in test [11]; 7.66 upbm affinity estimate (log intensity, higher = more binding, comparable within an allelic series) in [12]; 7.62 upbm affinity estimate (log intensity, higher = more binding, comparable within an allelic series) in test [13]; 6.48 upbm affinity estimate (log intensity, higher = more binding, comparable within an allelic series) in test [14]; 7.7 upbm affinity estimate (log intensity, higher = more binding, comparable within an allelic series) in [15].
On to CCTCACCG, for which the binding signal in [1] was 7.41 upbm affinity estimate (log intensity, higher = more binding, comparable within an allelic series); in test [2] it was 7.32 upbm affinity estimate (log intensity, higher = more binding, comparable within an allelic series).
Consider CAGAAGGC, for which the binding signal was 7.78 upbm affinity estimate (log intensity, higher = more binding, comparable within an allelic series) in [1] and 7.7 upbm affinity estimate (log intensity, higher = more binding, comparable within an allelic series) in test [2].
As to CATCAGCG, the binding signal was 10.1 upbm affinity estimate (log intensity, higher = more binding, comparable within an allelic series) in test [1] and 10.3 upbm affinity estimate (log intensity, higher = more binding, comparable within an allelic series) in [2].
ACAACGAT: the binding signal was 9.88 upbm affinity estimate (log intensity, higher = more binding, comparable within an allelic series) in test [1] and 9.27 upbm affinity estimate (log intensity, higher = more binding, comparable within an allelic series) in test [2].
As to CCTGCGTC, the binding signal in [1] is 7.55 upbm affinity estimate (log intensity, higher = more binding, comparable within an allelic series); in [2], 7.44 upbm affinity estimate (log intensity, higher = more binding, comparable within an allelic series).
Turning to AATTTCTG, the binding signal was 9.75 upbm affinity estimate (log intensity, higher = more binding, comparable within an allelic series) in [1] and 9.62 upbm affinity estimate (log intensity, higher = more binding, comparable within an allelic series) in [2].
Turning to ACCCCCGT, the binding signal was 7.65 upbm affinity estimate (log intensity, higher = more binding, comparable within an allelic series) in test [1]; 8.84 upbm affinity estimate (log intensity, higher = more binding, comparable within an allelic series) in [16]; 7.64 upbm affinity estimate (log intensity, higher = more binding, comparable within an allelic series) in [2]; 6.28 upbm affinity estimate (log intensity, higher = more binding, comparable within an allelic series) in test [17]; 7.64 upbm affinity estimate (log intensity, higher = more binding, comparable within an allelic series) in test [8]; 6.2 upbm affinity estimate (log intensity, higher = more binding, comparable within an allelic series) in test [18]. The binding signal in test [9] was 7.58 upbm affinity estimate (log intensity, higher = more binding, comparable within an allelic series); in test [12] it was 7.58 upbm affinity estimate (log intensity, higher = more binding, comparable within an allelic series); in [13], 7.57 upbm affinity estimate (log intensity, higher = more binding, comparable within an allelic series); in test [19], 6.29 upbm affinity estimate (log intensity, higher = more binding, comparable within an allelic series); in [15] it was 7.61 upbm affinity estimate (log intensity, higher = more binding, comparable within an allelic series); in test [20] it was 8.76 upbm affinity estimate (log intensity, higher = more binding, comparable within an allelic series).
For CGGCAGAG, the binding signal in test [1] was 7.39 upbm affinity estimate (log intensity, higher = more binding, comparable within an allelic series); in test [21] it was 8.53 upbm affinity estimate (log intensity, higher = more binding, comparable within an allelic series); in test [2], 7.51 upbm affinity estimate (log intensity, higher = more binding, comparable within an allelic series); in [22] it was 8.39 upbm affinity estimate (log intensity, higher = more binding, comparable within an allelic series).
In the case of CAGGCACG, the binding signal in test [1] was 7.26 upbm affinity estimate (log intensity, higher = more binding, comparable within an allelic series); in test [23] it was 9.38 upbm affinity estimate (log intensity, higher = more binding, comparable within an allelic series); in test [2], 7.43 upbm affinity estimate (log intensity, higher = more binding, comparable within an allelic series); in [24], 9.31 upbm affinity estimate (log intensity, higher = more binding, comparable within an allelic series); in test [25], 9.26 upbm affinity estimate (log intensity, higher = more binding, comparable within an allelic series); in test [26], 9.24 upbm affinity estimate (log intensity, higher = more binding, comparable within an allelic series).
Regarding CCAACGGA, the binding signal in test [1] is 7.78 upbm affinity estimate (log intensity, higher = more binding, comparable within an allelic series); in [23] it was 9.38 upbm affinity estimate (log intensity, higher = more binding, comparable within an allelic series); in [2], 7.67 upbm affinity estimate (log intensity, higher = more binding, comparable within an allelic series); in [10] it was 6.62 upbm affinity estimate (log intensity, higher = more binding, comparable within an allelic series); in test [11] it was 6.69 upbm affinity estimate (log intensity, higher = more binding, comparable within an allelic series); in test [14], 6.66 upbm affinity estimate (log intensity, higher = more binding, comparable within an allelic series). The binding signal in test [26] was 9.16 upbm affinity estimate (log intensity, higher = more binding, comparable within an allelic series).
On to ATTGATCC, for which the binding signal is 10.1 upbm affinity estimate (log intensity, higher = more binding, comparable within an allelic series) in [1] and 10 upbm affinity estimate (log intensity, higher = more binding, comparable within an allelic series) in test [2].
As for CAGGGTCC, the binding signal in [1] was 7.33 upbm affinity estimate (log intensity, higher = more binding, comparable within an allelic series); in [27], 10 upbm affinity estimate (log intensity, higher = more binding, comparable within an allelic series); in [2], 7.37 upbm affinity estimate (log intensity, higher = more binding, comparable within an allelic series); in [28], 10 upbm affinity estimate (log intensity, higher = more binding, comparable within an allelic series).
Consider AGGCGCGC, for which the binding signal in test [1] was 7.53 upbm affinity estimate (log intensity, higher = more binding, comparable within an allelic series); in test [16], 9.19 upbm affinity estimate (log intensity, higher = more binding, comparable within an allelic series); in test [2], 7.6 upbm affinity estimate (log intensity, higher = more binding, comparable within an allelic series); in [17], 6.59 upbm affinity estimate (log intensity, higher = more binding, comparable within an allelic series); in [18] it was 6.72 upbm affinity estimate (log intensity, higher = more binding, comparable within an allelic series); in [19] it was 6.44 upbm affinity estimate (log intensity, higher = more binding, comparable within an allelic series). Also, the binding signal in [20] is 8.96 upbm affinity estimate (log intensity, higher = more binding, comparable within an allelic series).
Turning to AGACCCGA, the binding signal in test [1] was 7.82 upbm affinity estimate (log intensity, higher = more binding, comparable within an allelic series); in test [2], 7.69 upbm affinity estimate (log intensity, higher = more binding, comparable within an allelic series).
On to ACACGAGC, for which the binding signal in test [1] was 7.84 upbm affinity estimate (log intensity, higher = more binding, comparable within an allelic series); in test [2], 7.68 upbm affinity estimate (log intensity, higher = more binding, comparable within an allelic series).
